Source: PubChem BioAssay (NCATS)
Results filed as inconclusive are left out. Where a call stands in place of a potency, no number is given. The source made the active and inactive calls. Unless noted, the call rests on the fitted dose curve; in most records, active means well fitted curve in the direction sought with a large enough effect; inconclusive means small, poorly fitted or top-dose-only effect, or another doubt; inactive means no such curve, though single readings can be large; an effect the other way counts as inactive or inconclusive.

How the values were obtained:
[1] = qHTS for Inhibitors of the Functional Ribonucleoprotein Complex (vRNP) of Lassa (LASV) Arenavirus: LASV Primary Screen - GLuc reporter signal (AID 1347082; calls by dose curve; tested in HEK293 reporter line; further: nearly all actives have a fitted effect of over 60% in size; further: potency means the concentration at half of the fitted maximal effect)
[2] = qHTS for Inhibitors of the Functional Ribonucleoprotein Complex (vRNP) of Lassa (LASV) Arenavirus: Viability assay - alamar blue signal for LASV Primary Screen (AID 1347083; calls by dose curve; tested in HEK293 reporter line; further: nearly all actives have a fitted effect of over 80% in size; further: potency means the concentration at half of the fitted maximal effect)
[3] = qHTS for Inhibitors of the Functional Ribonucleoprotein Complex (vRNP) of Lymphocytic Choriomeningitis Arenaviruses (LCMV): Viability assay - alamar blue signal for LCMV Primary Screen (AID 1347085; calls by dose curve; tested in HEK293 reporter line; further: nearly all actives have a fitted effect of over 80% in size; further: potency means the concentration at half of the fitted maximal effect)
[4] = molecular target: Nucleoprotein (Lymphocytic choriomeningitis virus (strain Armstrong)) (UniProt P09992); test: qHTS for Inhibitors of the Functional Ribonucleoprotein Complex (vRNP) of Lymphocytic Choriomeningitis Arenaviruses (LCMV): LCMV Primary Screen - GLuc reporter signal (AID 1347086; calls by dose curve; further: nearly all actives have a fitted effect of over 70% in size; further: potency means the concentration at half of the fitted maximal effect)
[5] = qHTS of pediatric cancer cell lines to identify multiple opportunities for drug repurposing: Primary screen for TC32 cells (AID 1347089); further: nearly all actives have a fitted effect of over 60% in size; further: potency means the concentration at half of the fitted maximal effect
How it was run: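 In the primary qHTS, MIPE compounds were tested at 11 concentrations (0.78 nM to 46 µM) and NPC compounds at 8 (0.59 nM to 46 µM) on TC32 cells for 48 h. CellTiter-Glo luminescence gave viability.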

[6] = qHTS of pediatric cancer cell lines to identify multiple opportunities for drug repurposing: Primary screen for DAOY cells (AID 1347090); further: nearly all actives have a fitted effect of over 55% in size; further: potency means the concentration at half of the fitted maximal effect
How it was run: (§1)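 Viability measured as metabolically active cells via CellTiter-Glo luminescence following 48 hours of compound exposure, 11-point dilutions in confirmatory testing. 500-1,000 cells/well plated 5 hours before dosing; controls were DMSO and 2.3 µM bortezomib.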

[7] = qHTS of pediatric cancer cell lines to identify multiple opportunities for drug repurposing: Primary screen for SJ-GBM2 cells (AID 1347091); further: potency means the concentration at half of the fitted maximal effect
How it was run: as §1

[8] = qHTS of pediatric cancer cell lines to identify multiple opportunities for drug repurposing: Primary screen for A673 cells (AID 1347092); further: nearly all actives have a fitted effect of over 45% in size; further: potency means the concentration at half of the fitted maximal effect
How it was run: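 48 h compound exposure, A673, 500-1,000 cells/well, 37 degrees C/5% CO2. MIPE: 11-point, 0.78 nM-46 µM; NPC: 8-point, 0.59 nM-46 µM (final). Readout CellTiter-Glo luminescence after 15 min RT.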

[9] = qHTS of pediatric cancer cell lines to identify multiple opportunities for drug repurposing: Primary screen for SK-N-MC cells (AID 1347093); further: potency means the concentration at half of the fitted maximal effect
How it was run: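 Metabolically active cells were quantified by ATP-dependent luminescence (CellTiter-Glo, 15 min at room temperature) following 48 h treatment. Cells had been plated at 500-1,000 per well and settled for 5 h beforehand.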

[10] = qHTS of pediatric cancer cell lines to identify multiple opportunities for drug repurposing: Primary screen for BT-37 cells (AID 1347094); further: potency means the concentration at half of the fitted maximal effect
How it was run: (§2)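 Phenotypic viability qHTS, 48 h compound exposure, CellTiter-Glo luminescence read-out; multi-concentration dosing so that potency and efficacy derive directly from the primary screen's curves.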

[11] = qHTS of pediatric cancer cell lines to identify multiple opportunities for drug repurposing: Primary screen for NB-EBc1 cells (AID 1347095); further: potency means the concentration at half of the fitted maximal effect
How it was run: as §2

[12] = qHTS of pediatric cancer cell lines to identify multiple opportunities for drug repurposing: Primary screen for U-2 OS cells (AID 1347096); further: nearly all actives have a fitted effect of over 50% in size; further: potency means the concentration at half of the fitted maximal effect
How it was run: (§3)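 Viability after 48 h compound treatment at 37C, 500-1,000 cells/well, read as ATP luminescence with CellTiter-Glo. Primary screens used 11-point (MIPE, 0.78 nM-46 µM) or 8-point (NPC, 0.59 nM-46 µM) final concentrations; follow-up screens used 11-point dilutions.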

[13] = qHTS of pediatric cancer cell lines to identify multiple opportunities for drug repurposing: Primary screen for Saos-2 cells (AID 1347097); further: nearly all actives have a fitted effect of over 40% in size; further: potency means the concentration at half of the fitted maximal effect
How it was run: as §2

[14] = qHTS of pediatric cancer cell lines to identify multiple opportunities for drug repurposing: Primary screen for NB1643 cells (AID 1347099); further: nearly all actives have a fitted effect of over 50% in size; further: potency means the concentration at half of the fitted maximal effect
How it was run: as §2

[15] = qHTS of pediatric cancer cell lines to identify multiple opportunities for drug repurposing: Primary screen for LAN-5 cells (AID 1347100); further: potency means the concentration at half of the fitted maximal effect
How it was run: as §3

[16] = qHTS of pediatric cancer cell lines to identify multiple opportunities for drug repurposing: Primary screen for SK-N-SH cells (AID 1347098);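 further: DMSO served as neutral control and bortezomib at 2.3 µM as positive control; nearly all actives have a fitted effect of over 65% in size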
How it was run: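 Cells (500-1,000/well) rested 5 h, then received compounds for 48 h; metabolically active cells were measured by CellTiter-Glo luminescence. Final concentrations spanned up to 46 µM (MIPE, 11-point) or 0.59 nM-46 µM (NPC, 8-point) in primary screens, 11-point in follow-ups.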

Nucleoprotein (Lymphocytic choriomeningitis virus (strain Armstrong)), sequence (P09992 whole entry, looked up): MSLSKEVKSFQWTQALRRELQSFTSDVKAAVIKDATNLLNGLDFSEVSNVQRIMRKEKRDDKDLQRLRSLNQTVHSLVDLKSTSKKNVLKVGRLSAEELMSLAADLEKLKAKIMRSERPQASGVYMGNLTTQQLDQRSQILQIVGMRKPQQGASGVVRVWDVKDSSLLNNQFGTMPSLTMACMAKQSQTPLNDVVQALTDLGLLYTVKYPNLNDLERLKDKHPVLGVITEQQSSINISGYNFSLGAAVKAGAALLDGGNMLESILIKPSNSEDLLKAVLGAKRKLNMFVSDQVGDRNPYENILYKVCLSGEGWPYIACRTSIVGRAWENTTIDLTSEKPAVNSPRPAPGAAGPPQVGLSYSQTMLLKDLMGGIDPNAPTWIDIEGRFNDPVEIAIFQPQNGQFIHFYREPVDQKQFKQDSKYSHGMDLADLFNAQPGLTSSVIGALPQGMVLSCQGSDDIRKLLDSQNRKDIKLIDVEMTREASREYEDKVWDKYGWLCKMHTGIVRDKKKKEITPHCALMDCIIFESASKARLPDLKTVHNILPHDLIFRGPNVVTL

SMILES	Potency [1]	Potency [2]	Potency [3]	Potency [4]	Potency [5]	Potency [6]	Potency [7]	Potency [8]	Potency [9]	Potency [10]	Potency [11]	Potency [12]	Potency [13]	Potency [14]	Potency [15]	Potency [16]
C=CC(=O)NCNC(=O)C=C	inactive	inactive	inactive	inactive	inactive	inactive	inactive	inactive	inactive	inactive	inactive	inactive	inactive	inactive	inactive	
Cc1nc(-c2ccc(-c3ccc(C(=O)N4CCc5cc6c(cc54)C4(CCN(C)CC4)CO6)cc3)c(C)c2)no1	inactive	inactive	inactive	inactive	inactive	inactive	inactive	inactive	inactive	inactive	inactive	inactive	inactive	inactive	inactive	
CC(=O)OCC1=C(C(=O)O)N2C(=O)[C@@H](N)[C@@H]2SC1	inactive	inactive	inactive	inactive	inactive	inactive	2350 nM (active)	187 nM (active)	23500 nM (active)	1.22 µM (active)		inactive	0.935 µM (active)			
CN[C@@H]1Cc2cccc3[nH]c(=O)n(c23)C1	inactive	inactive	inactive	inactive	inactive	inactive	inactive		inactive	inactive	inactive	inactive	inactive	inactive	inactive	inactive
CCOP(=O)(NC(C)C)Oc1ccc(SC)c(C)c1 (stereo not drawn)	inactive	inactive	inactive	inactive	inactive	inactive	inactive	inactive	inactive	inactive	inactive	inactive	inactive	inactive	inactive	
Nc1ccc(Cl)cc1N	inactive	inactive	inactive	inactive	inactive	inactive	inactive		inactive			inactive		inactive	24300 nM (active)	
CCCCC(CC)COC(=O)c1ccccc1C(=O)OCC(CC)CCCC (stereo not drawn)	inactive	inactive	inactive	inactive	inactive	inactive	inactive	inactive	inactive	inactive	inactive	inactive		inactive	inactive	
O=C(O)CCCOc1ccc(Cl)cc1Cl	inactive	inactive	inactive	inactive	inactive	inactive	inactive	313 nM (active)	inactive	inactive	inactive	inactive	inactive	inactive	inactive	
C[C@]12CC[C@@H]3[C@@H](CCC4=CC(=O)CC[C@@H]43)[C@@H]1CC[C@@H]2OC(=O)CCc1ccccc1	inactive	inactive	inactive	inactive	inactive	inactive	inactive		inactive		inactive	inactive	18.7 µM (active)			
Cc1cc(O)ccc1Cl	inactive	inactive	inactive	inactive	inactive	inactive	inactive	inactive	inactive	inactive	inactive	inactive	inactive	inactive	inactive	
Cc1[nH]nc2ccc(-c3cncc(OC[C@@H](N)Cc4c[nH]c5ccccc45)c3)cc12	485 nM (active)	172 nM (active)	432 nM (active)	243 nM (active)	1860 nM (active)	1.87 µM (active)	1050 nM (active)	118 nM (active)	264 nM (active)	1.53 µM (active)	1660 nM (active)	inactive			166 nM (active)	
C[C@]12CCC(=O)C(O)=C1CC[C@@H]1[C@H]3CCC(=O)[C@@]3(C)CC[C@@H]12	inactive	inactive	inactive	inactive	inactive	inactive	inactive	inactive	inactive	inactive	inactive	inactive			inactive	
COC(=O)c1cncn1C(C)c1ccccc1 (stereo not drawn)	inactive	inactive	inactive	inactive	inactive	inactive	inactive	inactive	inactive		inactive	inactive		inactive	inactive	inactive
O=[N+]([O-])/N=C1\NCCN1Cc1ccc(Cl)nc1	inactive	inactive	inactive	inactive	inactive	inactive	inactive	inactive	inactive	inactive	inactive	inactive		inactive	inactive	inactive
CCN(CC)C(=O)c1ccc(C2=CC3(CCNCC3)Oc3cccc(O)c32)cc1	inactive	inactive	inactive	inactive	inactive	inactive	inactive	inactive	inactive	inactive	inactive	inactive	inactive		inactive	
C[C@]12CC[C@H]3[C@@H](CCC4=CC(=O)CC[C@@]43C)[C@H]1CC[C@H]2O	inactive	inactive	inactive	inactive	inactive	inactive	inactive		inactive		inactive	inactive	inactive	inactive	inactive	
CC(C)(C)NC[C@H](O)c1ccc(O)cc1Cl	inactive	inactive	inactive	inactive	inactive	inactive	inactive	inactive	inactive		inactive	inactive	inactive	inactive	inactive	
COC(C)(C)CCCC(C)C/C=C/C(C)=C/C(=O)OC(C)C (stereo not drawn)	inactive	inactive	inactive	inactive	inactive	inactive	inactive	inactive	inactive		inactive	inactive	inactive	inactive	inactive	inactive
CN(C)[C@@H]1C(=O)C(C(N)=O)=C(O)[C@@]2(O)C(=O)C3=C(O)c4c(O)cccc4[C@@](C)(O)[C@H]3[C@H](O)[C@@H]12	inactive	inactive	inactive	inactive	inactive	inactive	inactive	inactive	inactive	inactive	inactive	inactive	inactive	inactive	inactive	
CN[C@@H](C)[C@H](O)c1ccccc1	inactive	inactive	inactive	inactive	inactive	inactive	inactive	inactive	inactive		inactive	inactive	inactive	inactive	inactive	inactive
CCOCCOC(C)=O	inactive	inactive	inactive	inactive	inactive	inactive	inactive	inactive	inactive	inactive	inactive	inactive	inactive	inactive	inactive	
COC1=CC(C)=C[C@@H](C)[C@@H](O)[C@@H](C)CC(C)=CC=C[C@H](OC)[C@H]([C@@H](C)[C@@H](O)[C@H](C)[C@@]2(O)C[C@@H](O)[C@H](C)[C@@H](C(C)C)O2)OC1=O	109 nM (active)	76.9 nM (active)	34.3 nM (active)	48.5 nM (active)	330 nM (active)		1 nM (active)	3.7 nM (active)	2.1 nM (active)		1 nM (active)	37.2 µM (active)	29.6 µM (active)	9.3 nM (active)		
CC(=Cc1csc(C)n1)[C@@H]1C[C@H]2O[C@@H]2CCC[C@H](C)[C@@H](O)[C@@H](C)C(=O)C(C)(C)[C@@H](O)CC(=O)O1	inactive	inactive	inactive	inactive	1.2 nM (active)		1 nM (active)		1 nM (active)		1 nM (active)	inactive	0.001 µM (active)		1 nM (active)	inactive
O=S(=O)(O)C(F)(F)C(F)(F)C(F)(F)C(F)(F)C(F)(F)C(F)(F)C(F)(F)C(F)(F)F	inactive	inactive	inactive	inactive	inactive		inactive	inactive	inactive		inactive	inactive	inactive	inactive	inactive	
CC(C)(C)C(O)C(Oc1ccc(Cl)cc1)n1cncn1 (stereo not drawn)	inactive	inactive	inactive	inactive	inactive		inactive	inactive	1 nM (active)	inactive	inactive	inactive		inactive	inactive	
CCCCCCCCCC(CC)c1ccc(S(=O)(=O)O)cc1 (stereo not drawn)	inactive	inactive	inactive	inactive	inactive	inactive						inactive	30.6 µM (active)	inactive	inactive	inactive
COc1cc2cc(c1Cl)N(C)C(=O)C[C@H](OC(=O)C(C)C)[C@]1(C)O[C@H]1[C@H](C)[C@@H]1C[C@@](O)(NC(=O)O1)[C@H](OC)C=CC=C(C)C2	inactive	inactive	inactive	inactive	208 nM (active)		1 nM (active)	1 nM (active)	1 nM (active)	3.85 µM (active)	1 nM (active)	inactive	0.662 µM (active)		1 nM (active)	
